Data on 15 compounds can be found in PubChem BioAssay (EPA / NIEHS).

Values joined by “and” are separate entries in the source; they are usually repeats but may differ in a detail not shown here. Equal values may be shown once. More than one record can exist for a structure, and the calls need not agree. Active and inactive are the calls of the source. Rule for the calls: active = hit-call score of the fitted dose curve at least 0.9, where 1 is the maximum; inactive = score below 0.9.

Common to all, as to conditions: primary human HUVEC with PBMC; actives raise or lower the signal
A short description of experiment [1]: BSK_LPS_PGE2: BioMAP Diversity Plus: LPS Assay for Prostaglandin E2 (PGE2) Biomarker Activity (AID 2283082).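 For AC50: secreted prostaglandin E2 measured by ELISA in LPS-stimulated co-culture.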 A digest of the protocol:
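LPS-activated HUVEC/PBMC co-culture; cmpd dosed, 24 h; PGE2 by ELISA; bidirectional fit vs DMSO; SRB (0.1%, TCA-fixed, 560 nm) in parallel plates for overt cytotox.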

Read-out in experiment [2]: Macrophage colony-stimulating factor (MCSF), CSF1 (gene 1435)
In words: BSK_LPS_MCSF: BioMAP Diversity Plus: LPS Assay for Macrophage colony-stimulating factor (MCSF) Biomarker Activity (AID 2283083). A digest of the protocol: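 HUVEC–PBMC co-culture, M-CSF measured by ELISA 24 h after chemical dosing. Fitted in both directions relative to DMSO as negative control; overt cytotoxicity assessed by SRB total-protein staining in parallel cultures.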

Read-out in experiment [3]: Tissue Factor, F3 (gene 2152)
In words: BSK_LPS_TissueFactor: BioMAP Diversity Plus: LPS Assay for Tissue Factor Biomarker Activity (AID 2283084). Put shortly:
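Human umbilical vein endothelial cells co-cultured with PBMC were dosed with compound. Cell-surface CD142 was measured by ELISA 24 h later. Activity was fitted bidirectionally against DMSO, with SRB total-protein staining in parallel cultures for cytotoxicity.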

Read-out in experiment [4]: Vascular cell adhesion molecule 1 (VCAM1), VCAM1 (gene 7412)
In words: BSK_LPS_VCAM1: BioMAP Diversity Plus: LPS Assay for Vascular cell adhesion molecule 1 (VCAM1) Biomarker Activity (AID 2283086). Put shortly: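 HUVEC + PBMC co-culture, LPS system; compound 24 h; VCAM-1 by ELISA; bidirectional fit vs DMSO control; parallel SRB (0.1%, TCA-fixed, 560 nm) for cytotoxicity.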

Read-out in another experiment: CD38, CD38 (gene 952)
Put plainly: BSK_SAg_CD38: BioMAP Diversity Plus: SAg Assay for CD38 Biomarker Activity (AID 2283087). Put shortly:
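Human HUVEC plus PBMC co-culture stimulated with superantigen; CD38 measured by ELISA 24 h after chemical dosing. Fluorescence read-out, bidirectional fit against DMSO; cytotoxicity tracked in parallel by SRB and Alamar Blue.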

Read-out in another experiment: CD40, CD40 (gene 958)
In words: BSK_SAg_CD40: BioMAP Diversity Plus: SAg Assay for CD40 Biomarker Activity (AID 2283088). A digest of the protocol: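 HUVEC plus PBMC co-culture, superantigen-activated, with CD40 read by ELISA 24 h after dosing. Curves fitted in both directions against DMSO. Overt cytotoxicity checked by parallel SRB total-protein staining.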

Read-out in another experiment: CD69, CD69 (gene 969)
In words: BSK_SAg_CD69: BioMAP Diversity Plus: SAg Assay for CD69 Biomarker Activity (AID 2283089).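 For AC50: cell surface CD69 protein quantified by ELISA with fluorescence detection.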 A digest of the protocol:
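ELISA, fluorescence read-out: CD69 on human umbilical vein endothelial cell + PBMC co-culture, 24 h post-dosing. Gain or loss of signal fitted bidirectionally against DMSO baseline.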

Read-out in experiment [5]: Monocyte Chemoattractant Protein-1 (MCP1), CCL2 (gene 6347)
In words: BSK_SAg_MCP1: BioMAP Diversity Plus: SAg Assay for Monocyte Chemoattractant Protein-1 (MCP1) Biomarker Activity (AID 2283090). Put shortly: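 MCP-1 levels in the endothelial–PBMC SAg co-culture were quantified by ELISA at 24 h post-dosing; both increases and decreases versus DMSO scored. Cytotoxicity monitored by SRB total protein in parallel cultures.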

Read-out in experiment [6]: E-selectin (Homo sapiens) (UniProt P16581)
In words: BSK_SAg_Eselectin: BioMAP Diversity Plus: SAg Assay for Eselectin Biomarker Activity (AID 2283091). A digest of the protocol: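 Human umbilical vein endothelial cells co-cultured with peripheral blood mononuclear cells, SAg system. E-selectin is measured by ELISA 24 h after dosing and fitted bidirectionally against DMSO. Cytotoxicity is checked by SRB staining of parallel cultures.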

Read-out in experiment [7]: Tumor necrosis factor (Homo sapiens) (UniProt P01375)
In words: BSK_LPS_TNFa: BioMAP Diversity Plus: LPS Assay for Tumour Necrosis Factor alpha (TNFa) Biomarker Activity (AID 2283085). Put shortly: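 Read-out is ELISA of TNFa in primary human endothelial cell–PBMC co-cultures at 24 h after compound. Activity in either direction was fitted against DMSO.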

Chain of Tumor necrosis factor (Homo sapiens) (P01375 whole entry, looked up): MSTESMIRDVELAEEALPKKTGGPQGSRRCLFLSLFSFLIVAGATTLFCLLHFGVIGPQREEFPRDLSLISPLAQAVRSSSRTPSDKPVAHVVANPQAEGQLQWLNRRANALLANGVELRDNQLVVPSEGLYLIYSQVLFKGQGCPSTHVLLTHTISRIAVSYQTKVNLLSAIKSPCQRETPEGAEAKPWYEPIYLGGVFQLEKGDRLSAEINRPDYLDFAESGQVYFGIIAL
Chain of E-selectin (Homo sapiens) (P16581 whole entry, looked up): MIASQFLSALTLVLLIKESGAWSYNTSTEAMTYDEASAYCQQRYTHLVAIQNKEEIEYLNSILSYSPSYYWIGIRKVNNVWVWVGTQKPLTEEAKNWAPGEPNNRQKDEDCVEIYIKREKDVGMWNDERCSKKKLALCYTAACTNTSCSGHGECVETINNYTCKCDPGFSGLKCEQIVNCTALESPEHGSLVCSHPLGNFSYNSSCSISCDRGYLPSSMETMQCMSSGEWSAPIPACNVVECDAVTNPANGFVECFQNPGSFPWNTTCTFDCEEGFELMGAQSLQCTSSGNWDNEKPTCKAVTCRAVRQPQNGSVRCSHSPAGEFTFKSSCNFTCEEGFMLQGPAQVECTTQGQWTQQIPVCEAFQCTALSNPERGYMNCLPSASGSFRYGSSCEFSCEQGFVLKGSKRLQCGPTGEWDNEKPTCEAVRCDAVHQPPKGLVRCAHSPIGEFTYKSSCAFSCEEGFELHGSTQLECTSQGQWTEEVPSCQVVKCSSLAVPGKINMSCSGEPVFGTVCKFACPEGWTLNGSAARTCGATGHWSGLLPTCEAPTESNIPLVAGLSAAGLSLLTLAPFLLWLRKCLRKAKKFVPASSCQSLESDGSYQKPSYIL

The term AC50 denotes the concentration giving half of the maximal activity seen. For `O=C(O)C(F)(F)C(F)(F)C(F)(F)C(F)(F)C(F)(F)C(F)(F)C(F)(F)C(F)(F)F`, the AC50 in experiment [1] was 20 µM (active) and 19.9 µM (active) and 14.8 µM (active); in experiment [4], 51.5 µM (active) and 54.3 µM (active); with CD38, CD38 (gene 952), 49.6 µM (active) and 47 µM (active); with CD40, CD40 (gene 958) it was 30 µM (active); in the experiment with CD69, CD69 (gene 969), 42.7 µM (active) and 43.5 µM (active); in experiment [5], 47.6 µM (active). Besides, the outcome in experiment [2] was “inactive”; in experiment [3], “inactive”; in [4] it was “inactive”; with CD38, CD38 (gene 952), “inactive”; with CD40, CD40 (gene 958), “inactive”; with CD69, CD69 (gene 969), “inactive”. Also, the outcome in experiment [5] and in experiment [6] was inactive.

On to `CCC(=O)O[C@H]1CC[C@H]2[C@@H]3CCC4=CC(=O)CC[C@]4(C)[C@H]3CC[C@]12C`, for which the outcome in experiment [1] was inactive. In addition, the concentration at half-maximal activity (AC50) in [2] is 26 µM (active); in [3] it was 30.8 µM (active); in [7], 32.1 µM (active); in experiment [4], 30.5 µM (active); in the experiment with CD38, CD38 (gene 952), 36 µM (active); in the experiment with CD40, CD40 (gene 958), 31.9 µM (active). In addition, the AC50 in the experiment with CD69, CD69 (gene 969) is 31.1 µM (active); in [5], 30.1 µM (active); in experiment [6], 34.2 µM (active).

Turning to `CC(C)(O)C(=O)Nc1ccc([N+](=O)[O-])c(C(F)(F)F)c1`, the AC50 in experiment [1] is 0.024 µM (active); in experiment [2], 23.1 µM (active). Further, the outcome is “inactive” in experiment [3]; “inactive” in [7]; “inactive” in [4]; “inactive” with CD38, CD38 (gene 952); “inactive” with CD40, CD40 (gene 958); “inactive” in the experiment with CD69, CD69 (gene 969). For the same compound, in experiment [5], the outcome was inactive.

Consider `O=C(N[C@H]1CN2CCC1CC2)c1cc2ccoc2cn1`, for which the outcome in experiment [1] is “inactive”; in [2] it was “inactive”; in experiment [3], “inactive”; in [7], “inactive”; in experiment [4], “inactive”; with CD38, CD38 (gene 952), “inactive”. Also, the outcome with CD40, CD40 (gene 958) was “inactive”; with CD69, CD69 (gene 969) it was “inactive”; in experiment [5], “inactive”; in experiment [6], “inactive”.

As to `Nn1cnnc1`, the outcome is “inactive” in [1]; “inactive” in experiment [2]; “inactive” in [3]; “inactive” in experiment [7]; “inactive” in [4]; “inactive” with CD38, CD38 (gene 952). The outcome with CD40, CD40 (gene 958) was “inactive”; with CD69, CD69 (gene 969) it was “inactive”; in experiment [5] it was “inactive”; in experiment [6], “inactive”.

In the case of `O=C(NC(=O)c1c(F)cccc1F)Nc1cc(Cl)c(OC(F)(F)C(F)F)c(Cl)c1`, the outcome in experiment [1] was “inactive”; in experiment [2], “inactive”; in experiment [3], “inactive”; in [4] it was “inactive”; with CD38, CD38 (gene 952), “inactive”; with CD40, CD40 (gene 958) it was “inactive”. The outcome with CD69, CD69 (gene 969) is “inactive”; in [5], “inactive”; in experiment [6] it was “inactive”. In addition, the AC50 in experiment [7] was 0.401 µM (active).

Turning to `CCSC(=O)N(CC)C1CCCCC1`, the outcome was “inactive” in experiment [1]; “inactive” in experiment [2]; “inactive” in experiment [3]; “inactive” in experiment [7]; “inactive” in experiment [4]; “inactive” with CD38, CD38 (gene 952). Further, the outcome in the experiment with CD40, CD40 (gene 958) was “inactive”; with CD69, CD69 (gene 969) it was “inactive”; in experiment [5], “inactive”; in [6], “inactive”.

For `CCCCCCCCCc1ccc(O)cc1`, the AC50 in [1] was 7.76 µM (active); in experiment [2] it was 23.6 µM (active); in experiment [3] it was 31.3 µM (active); in experiment [7] it was 36.5 µM (active); in [4] it was 22 µM (active); with CD38, CD38 (gene 952), 15.9 µM (active). For the same compound, the AC50 was 20.3 µM (active) in the experiment with CD40, CD40 (gene 958); 22.7 µM (active) with CD69, CD69 (gene 969); 29.8 µM (active) in experiment [5]; 20 µM (active) in experiment [6].

On to `Oc1c(Cl)c(Cl)c(Cl)c(Cl)c1Cl`, for which the AC50 in [1] was 4.98 µM (active); in [2] it was 10.2 µM (active) and 25.5 µM (active); in experiment [3] it was 32.4 µM (active); in [7] it was 20 µM (active); in [4], 10.2 µM (active) and 14.6 µM (active); in the experiment with CD38, CD38 (gene 952) it was 27.7 µM (active). Moreover, the AC50 is 10.2 µM (active) and 24.1 µM (active) with CD40, CD40 (gene 958); 10.2 µM (active) and 19.8 µM (active) with CD69, CD69 (gene 969); 10.2 µM (active) and 33.6 µM (active) in [5]; 27.3 µM (active) in [6]. The result in experiment [1], in experiment [3], in experiment [7] and in experiment [6] was inactive.

For `O=S(=O)(O)C(F)(F)C(F)(F)C(F)(F)C(F)(F)F`, the outcome in experiment [1] was “inactive”; in [2], “inactive”; in experiment [3], “inactive”; in experiment [7], “inactive”; in experiment [4], “inactive”; in the experiment with CD38, CD38 (gene 952) it was “inactive”. Moreover, the outcome with CD40, CD40 (gene 958) is “inactive”; with CD69, CD69 (gene 969), “inactive”; in experiment [5], “inactive”; in experiment [6] it was “inactive”.

Turning to `C[C@]12CCC(=O)C=C1CC[C@@H]1[C@@H]2CC[C@@]2(C)[C@H]1CC[C@]2(C)O`, the outcome was “inactive” in experiment [1]; “inactive” in experiment [2]; “inactive” in [3]; “inactive” in experiment [7]; “inactive” in [4]; “inactive” with CD38, CD38 (gene 952). The outcome is “inactive” in the experiment with CD40, CD40 (gene 958); “inactive” in the experiment with CD69, CD69 (gene 969); “inactive” in experiment [5]; “inactive” in experiment [6].

In the case of `Sc1ccccc1`, the outcome was “inactive” in [1]; “inactive” in [2]; “inactive” in [3]; “inactive” in experiment [7]; “inactive” in experiment [4]; “inactive” in the experiment with CD38, CD38 (gene 952). The outcome was “inactive” with CD40, CD40 (gene 958); “inactive” with CD69, CD69 (gene 969); “inactive” in experiment [5]; “inactive” in experiment [6].

On to `O=S(=O)(O)C(F)(F)C(F)(F)C(F)(F)C(F)(F)C(F)(F)C(F)(F)F`, for which the outcome in experiment [1] is “inactive”; in experiment [2] it was “inactive”; in experiment [3] it was “inactive”; in [4], “inactive”; with CD38, CD38 (gene 952) it was “inactive”; with CD40, CD40 (gene 958) it was “inactive”. Moreover, the outcome was “inactive” with CD69, CD69 (gene 969); “inactive” in [5]; “inactive” in experiment [6].

In the case of `Cc1ccccc1[N+](=O)[O-]`, the outcome is “inactive” in experiment [1]; “inactive” in experiment [2]; “inactive” in [3]; “inactive” in experiment [7]; “inactive” in experiment [4]; “inactive” with CD38, CD38 (gene 952). For the same compound, the outcome was “inactive” with CD40, CD40 (gene 958); “inactive” in the experiment with CD69, CD69 (gene 969); “inactive” in experiment [5]; “inactive” in experiment [6].

As for `Cc1cc2c3c(c1)C(c1ccccc1)=N[C@@H](NC(=O)c1ccncc1)C(=O)N3CC2`, the outcome in experiment [1], in [3] and in experiment [4] was inactive. Besides, the AC50 in experiment [2] was 4.6 µM (active); with CD38, CD38 (gene 952), 11.8 µM (active); in the experiment with CD40, CD40 (gene 958) it was 20 µM (active); with CD69, CD69 (gene 969), 5.02 µM (active); in [5] it was 20 µM (active); in [6], 4 µM (active).
